# Laboratory results as given in a collection of fitness landscapes (doi:10.1016/j.celrep.2020.107928).
# The full ranking holds about 81,000 sequences; the median of “one-hybrid fitness for binding parS DNA” is about -0.17, and the highest 2% start at about 0.51. The sample holds the highest values, similar sequences and a random draw of the others, so the mix is not that of the screen.
# B1: Caulobacter ParB omega fusion; a variant is named by its letters at X, in order, B8GW30 (parent)
# chain: MESVVVGEPGMSEGRRGLGRGLSALLGEVDAAPAQAPGEQLGGSREAPIEILQRNPDQPRRTFREEDLEDLSNSIREKGVLQPILVRPSPDTAGEYQIVAGERAWRAAQRAGLKTVPIMVRELDDLAVLEIGIIENVQRADLNVLEEALSYKVLMEKFERTQENIAQTIGKSXSHVANXMRLLXLPDEVQSYLVSGELTAXHARAIAAAADPVALAKQIIEGGLSVRETEALARKAPNLSAGKSKGGRPPRVKDTDTQALESDLSSVLGLDVSIDHRGSTGTLTITYATLEQLDDLCNRLTRGI
# Variants of: B1
# Test: one-hybrid fitness for binding parS DNA (scaled: cognate 1, non-cognate 0); higher = stronger binding
# Conditions: with parS DNA site
# In short: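 Selection: bacterial one-hybrid in E. coli USO, HIS3 reporter with the site 19 bp from the promoter, 48 hours at 37°C on M9-minus-histidine plus 0.1 mM IPTG and 5 mM 3-AT. Libraries were Caulobacter ParB with four randomised specificity codons, sequenced on Illumina before and after selection. Fitness is the rescaled log change in variant-to-wild-type read ratio, anchored to the cognate and non-cognate sites.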
row,Variant,one-hybrid fitness for binding parS DNA
1,DKAC,≤ 0.2
2,PMRT,≤ 0.2
3,CRCT,≤ 0.2
4,TSLF,≤ 0.2
5,MEYL,≤ 0.2
6,QCLV,≤ 0.2
7,EWYS,≤ 0.2
8,RWYM,≤ 0.2
9,RWIF,≤ 0.2
10,RWSQ,≤ 0.2
11,RWYG,0.714
12,RWIG,0.569
13,RWPG,0.406
14,RWGF,≤ 0.2
15,RWYF,≤ 0.2
16,RWGG,0.63
17,RWSR,≤ 0.2
18,RWGM,≤ 0.2
19,RWSG,0.769
20,PNWL,≤ 0.2
21,PCED,≤ 0.2
22,HNST,≤ 0.2
23,SHDR,≤ 0.2
24,PGRS,≤ 0.2
25,GDYR,≤ 0.2

row,Variant,one-hybrid fitness for binding parS DNA
1,GWST,≤ 0.2
2,QTYA,≤ 0.2
3,NGRC,≤ 0.2
4,RWCM,≤ 0.2
5,RWWG,0.641
6,RWCR,≤ 0.2
7,RWCG,0.688
8,RWQK,≤ 0.2
9,RWDF,≤ 0.2
10,RWWY,≤ 0.2
11,RWQG,0.741
12,RWDK,≤ 0.2
13,RWWR,≤ 0.2
14,RWDG,0.616
15,RWQM,≤ 0.2
16,QCIG,≤ 0.2
17,ILHY,≤ 0.2
18,PETC,≤ 0.2
19,RDAC,≤ 0.2
20,CSPC,≤ 0.2
21,WCDG,≤ 0.2
22,TEMT,≤ 0.2
23,QRMV,≤ 0.2
24,PGQN,≤ 0.2
25,RFNK,0.203

row,Variant,one-hybrid fitness for binding parS DNA
1,YQGC,≤ 0.2
2,RRKR,≤ 0.2
3,RRKC,0.649
4,RRVC,0.673
5,RRKQ,≤ 0.2
6,PLTK,≤ 0.2
7,INSY,≤ 0.2
8,ENFG,≤ 0.2
9,RTRD,≤ 0.2
10,RTYT,0.952
11,RTYK,≤ 0.2
12,RTQM,0.352
13,RTQT,0.925
14,RTWN,0.461
15,RTRT,0.747
16,RTYR,≤ 0.2
17,RTWT,0.916
18,RTWH,0.254
19,RTRK,≤ 0.2
20,RTQQ,≤ 0.2
21,RGTV,≤ 0.2
22,KKRF,≤ 0.2
23,SRPQ,≤ 0.2
24,ITEL,≤ 0.2
25,RTSK,≤ 0.2

row,Variant,one-hybrid fitness for binding parS DNA
1,RTGR,≤ 0.2
2,RTGT,0.912
3,RTST,0.91
4,RTSF,0.246
5,RTGP,≤ 0.2
6,TRWL,≤ 0.2
7,HSDW,≤ 0.2
8,HVPD,≤ 0.2
9,GQVR,≤ 0.2
10,FGAG,≤ 0.2
11,NLVS,≤ 0.2
12,RHVT,0.637
13,RHKT,0.745
14,RHKF,0.255
15,RHKK,≤ 0.2
16,RHVK,≤ 0.2
17,RHVM,≤ 0.2
18,TMRL,≤ 0.2
19,CWHG,0.244
20,MPLG,≤ 0.2
21,YPFR,≤ 0.2
22,RTVD,≤ 0.2
23,RTVH,≤ 0.2
24,RTKN,0.441
25,RTVG,0.979

row,Variant,one-hybrid fitness for binding parS DNA
1,RTKR,≤ 0.2
2,RTKG,0.872
3,KCHG,≤ 0.2
4,GQFL,≤ 0.2
5,PQKC,≤ 0.2
6,NWQS,≤ 0.2
7,RRFP,≤ 0.2
8,RRAD,≤ 0.2
9,RCAN,0.477
10,RRAN,0.583
11,RRFN,0.314
12,RRFS,0.743
13,RRAH,≤ 0.2
14,RRAS,0.652
15,RRFH,≤ 0.2
16,MEPC,≤ 0.2
17,GRGV,≤ 0.2
18,MVCR,≤ 0.2
19,PWNF,≤ 0.2
20,ATEL,≤ 0.2
21,REGS,≤ 0.2
22,FMKF,≤ 0.2
23,IDST,≤ 0.2
24,HFES,≤ 0.2
25,QITI,≤ 0.2

row,Variant,one-hybrid fitness for binding parS DNA
1,LTWC,≤ 0.2
2,ADCT,≤ 0.2
3,ENNV,≤ 0.2
4,DYSL,≤ 0.2
5,RSCY,0.47
6,RPCY,≤ 0.2
7,RCCY,0.526
8,RMCY,0.509
9,WWVS,≤ 0.2
10,TIHD,≤ 0.2
11,VITG,≤ 0.2
12,YPSN,≤ 0.2
13,RLIG,0.934
14,RLPG,0.755
15,RLIK,≤ 0.2
16,RLIY,0.437
17,RLPH,≤ 0.2
18,RLPP,≤ 0.2
19,NLNR,≤ 0.2
20,YYRR,≤ 0.2
21,VLMH,≤ 0.2
22,LVRM,≤ 0.2
23,KHKS,≤ 0.2
24,DGAP,≤ 0.2
25,RWTD,≤ 0.2

row,Variant,one-hybrid fitness for binding parS DNA
1,RWTY,0.37
2,RWTH,≤ 0.2
3,RWTT,0.705
4,RWTS,0.956
5,RWTN,0.338
6,RWTG,0.824
7,RWTQ,≤ 0.2
8,RWTF,≤ 0.2
9,RWTP,≤ 0.2
10,RWTC,0.79
11,RWTR,≤ 0.2
12,SCKV,≤ 0.2
13,RMTE,≤ 0.2
14,EKPG,≤ 0.2
15,PAYN,≤ 0.2
16,HTMF,≤ 0.2
17,AKDP,≤ 0.2
18,FKSC,≤ 0.2
19,TTMG,≤ 0.2
20,PSRP,≤ 0.2
21,QMFV,≤ 0.2
22,YLKH,0.358
23,HKTR,≤ 0.2
24,KKHM,≤ 0.2
25,RLHA,0.592

row,Variant,one-hybrid fitness for binding parS DNA
1,RAHA,0.613
2,RPHA,≤ 0.2
3,DLHA,≤ 0.2
4,RSHA,0.592
5,RWHA,0.378
6,RDHA,≤ 0.2
7,RCHA,0.626
8,RGHA,0.238
9,NAHA,≤ 0.2
10,RNHA,0.438
11,LRPS,≤ 0.2
12,RCFW,0.256
13,MCTC,≤ 0.2
14,CVPM,≤ 0.2
15,SGES,≤ 0.2
16,ADNQ,≤ 0.2
17,SFPL,≤ 0.2
18,TQVG,≤ 0.2
19,TFSM,≤ 0.2
20,PVIS,≤ 0.2
